Screens deposited in PubChem BioAssay by several laboratories.
CYP2C19 inhib: inhibitors of human CYP2C19 | P33261 | CYP2C19 Supersomes, luciferin-H EGE luminescence, 30 min | inhibition, % at 5 µM | hit rate 21% among 96,000 | AID 778;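 active means CYP2C19 inhibition above a set limit at 5 µM in the primary screen, cut at about 50% in these data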;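 further: plate controls were negative control wells for no effect and 2.5 mM tranylcypromine positive control for full effect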
CYP2C19 activ: cytochrome P450 2C19 (human) activation; P33261; recombinant CYP2C19, luciferin-H EGE luminescence; active compounds read high; 0 = fully inhibited enzyme, 1 = untreated enzyme; activation factor at 5 µM; 96,000 tested, under 10 active; AID 1025;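 active means activation factor of at least 2 at 5 µM in the primary screen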;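 further: 0 = wells with 2.5 mM tranylcypromine and 1 = vehicle-only wells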
EphB4 ephrin blk: blocks human EphB4 binding to ephrin-B2. P54760. EphB4 LBD / TNYL-RAW-Alexa532 peptide, fluorescence polarization. inhibition, % at 7 µM. hit rate 0.15% among 97,000. AID 720;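 active means inhibition above the screen-wide mean inhibition plus 3 SD, cut at about 15% in these data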;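 further: 0% = DMSO wells and 100% = excess unlabeled TNYL-RAW peptide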
CYP2C9 inhib: inhibitors of human CYP2C9. hit rate 20% among 96,000. AID 777. P11712. CYP2C9 Supersomes, luciferin-H conversion, luminescence. inhibition, % at 5 µM;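 active means blocking of liver enzyme CYP2C9 beyond about 50% at 5 µM, limit read from the data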
CYP2C9 activ: activators of human CYP2C9; hit rate 1.4% among 96,000; activation factor at 5 µM; recombinant CYP2C9, luciferin-H conversion, luminescence; active compounds read high; factor 1 = untreated enzyme, 0 = blocked;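 active means activation factor of 2 or more for CYP2C9 at a 5 µM dose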;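 further: 0 = sulfaphenazole-blocked wells and 1 = vehicle-only wells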
* = called active by the depositor; . = no result given. An excerpt weighted towards active compounds, which were near 27% of everything screened.

SMILES	CYP2C19 inhib	CYP2C19 activ	EphB4 ephrin blk	CYP2C9 inhib	CYP2C9 activ
O=S(=O)(NCC(c1cccnc1)N1CCN(c2ccc(F)cc2)CC1)c1ccc(F)cc1 (stereo not drawn)	83.5*	0.2	0.5	72.2*	0.3
CCOC(=O)CSc1nnc([C@H](C)NC(=O)OC(C)(C)C)o1	11.6	0.9	-4.9	-9.0	1.1
CCOC(=O)/C=C1\SCC(=O)N1Cc1ccc(Br)cc1	.	.	2.9	.	.
Cc1nc2ccc(NC(=O)NCc3ccco3)cc2s1	9.1	0.9	12.1	8.0	0.9
CCOC(=O)C1CCN(C(=O)CN(c2cc(OC)ccc2OC)S(=O)(=O)c2ccccc2)CC1	16.7	0.8	.	44.6	0.6
Cc1ccc(Nc2nc3nonc3nc2N(C)C)cc1	14.3	0.9	-3.4	4.8	1
CN(C)C(/C=C/Nc1ccc(F)cc1)=C(C#N)C#N	58.8*	0.4	-0.1	32.0	0.7
COc1ccc(-c2nnc(CSc3ncnc4sc5c(c34)CCC5)o2)cc1OC	42.0	0.6	.	53.1*	0.5
CN(CC(=O)N1CCc2ccccc21)S(=O)(=O)c1ccc(Cl)cc1	59.5*	0.4	4.7	-167.1	2.7*
CCC(C)NC(=O)CSc1nnc(-c2cc(-c3cccs3)nc3ccccc23)o1 (stereo not drawn)	75.1*	0.2	1.1	97.6*	0
CCOc1cc(/C=N/NC(=O)COc2ccc(C)cc2)ccc1OC(=O)c1cccs1	43.3	0.6	3.0	68.9*	0.3
CCCNC(=O)c1ccc(N(Cc2ccccc2)S(C)(=O)=O)cc1	35.3	0.6	0.0	25.6	0.7
Cn1c(=O)oc2cc(S(=O)(=O)NC3CCCc4ccccc43)ccc21 (stereo not drawn)	-3.3	1	-1.6	-28.1	1.3
COc1ccc(NC(=O)CSc2nnnn2-c2ccc(OC)cc2)cc1	27.9	0.7	-0.6	32.5	0.7
Cn1c(=NC(=O)C2CCN(S(=O)(=O)c3cccs3)CC2)sc2ccccc21	1.6	1	-5.1	-8.7	1.1
COc1ccc(OC)c(Nc2cc(C)nc3ccccc23)c1	55.9*	0.4	-4.5	49.6	0.5
CCOC(=O)CSc1nnc(CNC(=O)c2cccs2)n1Cc1ccccc1	27.1	0.7	4.1	20.4	0.8
Cc1occc1C(=O)Nc1ccc(Br)cc1F	50.5*	0.5	-4.5	23.7	0.8
CN(C)S(=O)(=O)N(CC(=O)N(Cc1ccccc1)Cc1ccccc1)c1ccccc1	81.2*	0.2	-3.7	85.1*	0.1
CC(=O)Nc1ccc(S(=O)(=O)NC(CC(=O)NCCC2=CCCCC2)C(C)C)cc1 (stereo not drawn)	94.9*	0.1	-4.6	31.9	0.7
CCCCS(=O)(=O)Nc1ccc(Cc2ccncc2)cc1	100.0*	0	2.2	100.0*	0
Clc1ccc(-c2nn3c(-c4ccncc4)nnc3s2)c(Cl)c1	83.8*	0.2	.	15.3	0.8
CCN1CCN(C(=S)c2ccc(SC)cc2)CC1	22.5	0.8	11.7	0.3	1
Cc1onc(-c2ccccc2)c1C(=O)NCc1cccs1	35.3	0.6	-7.8	34.6	0.7
COc1ccccc1N1CCN(C(=O)C2c3ccccc3Oc3ccccc32)CC1	98.1*	0	-1.8	99.9*	0
SMILES	CYP2C19 inhib	CYP2C19 activ	EphB4 ephrin blk	CYP2C9 inhib	CYP2C9 activ
COc1ccc(C(=O)c2ccccc2)c(O)c1	85.9*	0.1	0.1	24.2	0.8
Cc1cc(C(=O)N/N=C/c2cccc(Cl)c2Cl)no1	14.2	0.9	-0.2	-27.8	1.3
Cc1ccccc1OCc1nc2ccccc2c(=O)n1N	52.7*	0.5	6.0	50.3*	0.5
COc1ccc(OC)c(C(=O)CSc2nc3c(c(=O)n(C)c(=O)n3C)n2C(C)C)c1	44.7	0.6	-4.5	54.1*	0.5
CC(=O)Nc1cccc2c1C(=O)N(c1ccc(C)cc1)C2=O	.	.	4.8	.	.
COC(=O)c1cn(NC(=O)c2cccnc2)c(=O)c2ccccc12	-8.3	1.1	3.6	6.7	0.9
COC(=O)C1=C(C)OC(N)=C(C#N)C1c1ccc(OC)c(OC)c1OC (stereo not drawn)	57.7*	0.4	-0.4	54.3*	0.5
CC1Cc2ccccc2N1C(=O)Cn1c(=O)oc2cc(S(=O)(=O)N3CCCCC3)ccc21 (stereo not drawn)	52.5*	0.5	-4.8	64.9*	0.4
CN(C)c1nc(OCCNC(=O)COc2ccc(Cl)cc2Cl)nc(N(C)C)n1	-30.3	1.3	2.5	-1.4	1
Cn1cc(S(=O)(=O)CC(=O)Nc2ccc3c(c2)OCO3)c2ccccc21	.	.	0.2	.	.
O=C(Nc1ccc2c(c1)OCO2)c1cnn2c(C(F)(F)F)cc(-c3ccco3)nc12	0.5	1	-0.9	17.1	0.8
COc1cccc(CNC(=O)C2CCN(S(=O)(=O)c3cnc[nH]3)CC2)c1	29.3	0.7	.	76.4*	0.2
COC(=O)C1CCN(C(=O)C2CCCCC2)CC1	65.9*	0.3	5.6	22.5	0.8
C=CCOc1ccccc1C1NC(=O)NC(C)=C1C(=O)NCc1ccccc1 (stereo not drawn)	18.3	0.8	-0.8	40.6	0.6
CC(C)NC(=O)c1ccccc1NC(=O)CS(=O)(=O)Cc1ccccc1	17.1	0.8	-1.4	80.4*	0.2
O=C(CCCSc1nc2ccccc2s1)NCc1ccco1	75.8*	0.2	-7.8	-24.1	1.2
Nc1nc(NCc2c(F)cccc2Cl)nn1-c1ccccc1	28.9	0.7	5.5	-2.1	1
CCN(CC)S(=O)(=O)c1ccc(NC(=O)CN(c2ccc(OC)cc2OC)S(C)(=O)=O)cc1	85.9*	0.1	4.5	100.0*	0
N#Cc1nc(-c2ccccc2F)oc1NCCc1ccccc1	35.8	0.6	12.3	46.5	0.5
COC(=O)c1ccc(NC2CC(=O)N(c3ccccc3C)C2=O)cc1 (stereo not drawn)	60.1*	0.4	-1.4	20.4	0.8
O=C(Cn1nc(C(=O)O)c2ccccc2c1=O)NCCC1=CCCCC1	57.7*	0.4	.	22.6	0.8
CC1CCCN(S(=O)(=O)c2ccc(S(=O)(=O)N3CCCN(Cc4ccccc4)C3)cc2)C1 (stereo not drawn)	95.3*	0	.	84.9*	0.2
COc1ccc(Cl)cc1NC(=O)N(C)Cc1c(C)nn(C)c1C	85.8*	0.1	-6.7	-142.9	2.4*
Cn1c(=O)cc(SCC(=O)NCC2CCCO2)c2ccc(Cl)cc21 (stereo not drawn)	.	.	4.3	.	.
FC(F)(F)c1cc(-c2ccccc2)nc(NC2CCCC2)n1	41.7	0.6	3.6	56.5*	0.4
COc1cc(OC)cc(-c2cc3nc(C)cc(N4CCN(C(=O)c5ccco5)CC4)n3n2)c1	54.6*	0.5	-4.4	29.0	0.7
